According to article PMC7862700, “An all-to-all approach to the identification of sequence-specific readers for epigenetic DNA modifications on cytosine”:

Key:
Assay in all cases: DAPPL (digital affinity profiling via proximity ligation, sequencing); 10 mM Tris-HCl pH 7.5, 50 mM NaCl, 1 mM DTT, 4% glycerol, room temperature, 30 min; GST-TFs on glutathione beads, 16-mer random dsDNA library, 0.1% formaldehyde crosslink after washing; high values mean tight binding
FLI1 = biological target: T1, FLI1 (Homo sapiens, UniProt Q01543 1-452); details: protein: recombinant; tags: N-terminal GST; dsDNA, one strand shown
T1 sequence: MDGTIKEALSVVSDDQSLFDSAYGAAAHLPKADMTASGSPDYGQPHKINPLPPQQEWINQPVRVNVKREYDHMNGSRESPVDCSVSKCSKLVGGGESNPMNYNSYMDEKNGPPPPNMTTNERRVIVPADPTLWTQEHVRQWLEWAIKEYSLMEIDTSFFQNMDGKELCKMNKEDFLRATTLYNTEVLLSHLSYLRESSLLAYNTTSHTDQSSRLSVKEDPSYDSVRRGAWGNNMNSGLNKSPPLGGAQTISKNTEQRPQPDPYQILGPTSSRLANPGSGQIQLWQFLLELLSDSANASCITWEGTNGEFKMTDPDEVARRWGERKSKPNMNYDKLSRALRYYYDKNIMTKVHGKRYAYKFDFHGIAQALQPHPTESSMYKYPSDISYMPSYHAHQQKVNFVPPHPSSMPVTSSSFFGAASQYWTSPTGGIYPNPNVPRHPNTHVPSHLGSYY
Procedure, shortened: (§1)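 Binding signal is defined as a hexamer's read frequency for one factor over its frequency for the tag-only sample. To obtain reads, GST-fused human transcription factors were expressed in yeast, captured on glutathione beads, barcoded with DNA and pooled with that sample. Pools met 200 nmole of a 16-mer random double-stranded DNA library in Tris/NaCl/DTT/glycerol buffer for 30 min at room temperature before washing, 0.1% formaldehyde crosslinking, proximity ligation (BsaI/T4 ligase, 1 h, 37 °C), PCR and Illumina NextSeq500 sequencing.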

ELK1 = biological target: T2, ELK1 (Homo sapiens, UniProt P19419 1-428); details: protein: recombinant; tags: N-terminal GST; dsDNA, one strand shown
T2 sequence: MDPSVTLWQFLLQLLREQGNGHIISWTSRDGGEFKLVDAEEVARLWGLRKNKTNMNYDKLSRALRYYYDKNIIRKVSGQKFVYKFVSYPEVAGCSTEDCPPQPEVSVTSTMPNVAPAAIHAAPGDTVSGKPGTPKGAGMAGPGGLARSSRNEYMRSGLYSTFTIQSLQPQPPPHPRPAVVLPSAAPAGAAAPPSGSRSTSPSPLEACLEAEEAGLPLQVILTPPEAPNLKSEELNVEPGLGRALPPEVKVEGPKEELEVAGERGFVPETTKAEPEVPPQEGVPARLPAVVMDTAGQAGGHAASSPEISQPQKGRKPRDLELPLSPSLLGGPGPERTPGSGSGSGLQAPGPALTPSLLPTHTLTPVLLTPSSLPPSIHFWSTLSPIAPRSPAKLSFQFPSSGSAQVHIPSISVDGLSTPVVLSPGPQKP
Procedure, shortened: as §1

GABPA = biological target: T3, GABPA (Homo sapiens, UniProt Q06546 1-454); details: protein: recombinant; tags: N-terminal GST; dsDNA, one strand shown
T3 sequence: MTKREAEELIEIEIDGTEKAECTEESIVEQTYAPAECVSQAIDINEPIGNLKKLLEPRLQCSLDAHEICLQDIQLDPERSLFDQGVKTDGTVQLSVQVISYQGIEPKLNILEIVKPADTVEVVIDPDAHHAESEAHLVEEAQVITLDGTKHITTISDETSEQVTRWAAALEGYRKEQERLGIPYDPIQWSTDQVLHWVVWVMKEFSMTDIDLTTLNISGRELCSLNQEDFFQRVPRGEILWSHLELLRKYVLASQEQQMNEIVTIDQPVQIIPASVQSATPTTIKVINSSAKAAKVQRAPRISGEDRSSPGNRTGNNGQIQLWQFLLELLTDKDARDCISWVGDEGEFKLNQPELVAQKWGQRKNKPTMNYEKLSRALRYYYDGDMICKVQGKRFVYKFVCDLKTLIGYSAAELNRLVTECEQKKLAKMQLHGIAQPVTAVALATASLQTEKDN
Procedure, shortened: as §1

ERG = biological target: T4, ERG (Homo sapiens, UniProt P11308 1-479); details: protein: recombinant; tags: N-terminal GST; dsDNA, one strand shown
T4 sequence: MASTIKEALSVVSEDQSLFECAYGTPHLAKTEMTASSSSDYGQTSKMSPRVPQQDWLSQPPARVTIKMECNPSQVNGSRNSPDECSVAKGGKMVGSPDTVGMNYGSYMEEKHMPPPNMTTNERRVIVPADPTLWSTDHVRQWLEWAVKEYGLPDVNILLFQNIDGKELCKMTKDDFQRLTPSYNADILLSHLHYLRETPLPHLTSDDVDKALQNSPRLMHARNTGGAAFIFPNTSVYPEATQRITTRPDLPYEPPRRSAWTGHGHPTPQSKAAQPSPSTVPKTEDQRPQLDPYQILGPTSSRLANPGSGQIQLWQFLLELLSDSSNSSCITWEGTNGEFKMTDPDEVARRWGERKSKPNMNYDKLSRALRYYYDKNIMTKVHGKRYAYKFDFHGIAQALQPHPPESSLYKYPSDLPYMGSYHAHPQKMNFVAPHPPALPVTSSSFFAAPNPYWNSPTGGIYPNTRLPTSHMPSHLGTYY
Procedure, shortened: as §1

ELF1 = ELF1 (Homo sapiens, UniProt P32519 1-619); details: protein: recombinant; tags: N-terminal GST; dsDNA, one strand shown
ELF1, sequence (P32519 whole entry): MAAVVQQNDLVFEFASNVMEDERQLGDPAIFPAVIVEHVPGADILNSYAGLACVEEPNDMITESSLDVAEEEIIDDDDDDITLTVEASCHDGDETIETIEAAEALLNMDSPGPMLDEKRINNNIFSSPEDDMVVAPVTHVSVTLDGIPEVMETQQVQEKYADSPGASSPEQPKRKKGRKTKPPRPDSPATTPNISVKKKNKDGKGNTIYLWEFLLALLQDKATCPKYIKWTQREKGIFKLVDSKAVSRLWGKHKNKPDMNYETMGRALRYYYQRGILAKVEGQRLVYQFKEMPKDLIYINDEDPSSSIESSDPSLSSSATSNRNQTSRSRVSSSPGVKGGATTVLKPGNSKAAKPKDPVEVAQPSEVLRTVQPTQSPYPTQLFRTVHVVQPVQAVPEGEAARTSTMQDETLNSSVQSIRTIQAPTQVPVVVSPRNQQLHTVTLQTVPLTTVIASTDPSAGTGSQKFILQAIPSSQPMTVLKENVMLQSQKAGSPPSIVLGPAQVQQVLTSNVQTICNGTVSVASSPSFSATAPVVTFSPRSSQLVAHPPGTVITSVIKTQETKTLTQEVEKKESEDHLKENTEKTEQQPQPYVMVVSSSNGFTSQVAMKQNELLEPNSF
Procedure, shortened: as §1

EHF = biological target: T5, EHF (Homo sapiens, UniProt Q9NZC4 1-300); details: protein: recombinant; tags: N-terminal GST; dsDNA, one strand shown
T5 sequence: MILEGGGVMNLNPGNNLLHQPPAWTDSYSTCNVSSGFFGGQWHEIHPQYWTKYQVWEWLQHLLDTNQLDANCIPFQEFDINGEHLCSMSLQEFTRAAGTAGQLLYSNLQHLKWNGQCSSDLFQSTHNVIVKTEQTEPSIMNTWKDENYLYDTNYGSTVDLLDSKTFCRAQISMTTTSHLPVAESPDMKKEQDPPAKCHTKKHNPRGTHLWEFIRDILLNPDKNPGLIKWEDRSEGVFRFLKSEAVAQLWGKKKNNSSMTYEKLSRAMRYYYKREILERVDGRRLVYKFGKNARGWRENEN
Procedure, shortened: as §1

SPI1 = SPI1 (Homo sapiens, UniProt P17947 1-270); details: protein: recombinant; tags: N-terminal GST; dsDNA, one strand shown
Procedure, shortened: as §1

SPIB = SPIB (Homo sapiens, UniProt Q01892 1-262); details: protein: recombinant; tags: N-terminal GST; dsDNA, one strand shown
SPIB, sequence (Q01892 whole entry): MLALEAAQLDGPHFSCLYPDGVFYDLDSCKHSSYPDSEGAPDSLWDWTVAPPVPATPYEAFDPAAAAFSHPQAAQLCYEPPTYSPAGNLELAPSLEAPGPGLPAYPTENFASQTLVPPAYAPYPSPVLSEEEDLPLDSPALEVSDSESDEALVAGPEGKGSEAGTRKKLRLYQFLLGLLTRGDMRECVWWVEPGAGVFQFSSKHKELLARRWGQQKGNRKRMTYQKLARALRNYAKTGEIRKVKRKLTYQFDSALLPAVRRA
Procedure, shortened: as §1

ELK3 = biological target: T6, ELK3 (Homo sapiens, UniProt P41970 1-407); details: protein: recombinant; tags: N-terminal GST; dsDNA, one strand shown
T6 sequence: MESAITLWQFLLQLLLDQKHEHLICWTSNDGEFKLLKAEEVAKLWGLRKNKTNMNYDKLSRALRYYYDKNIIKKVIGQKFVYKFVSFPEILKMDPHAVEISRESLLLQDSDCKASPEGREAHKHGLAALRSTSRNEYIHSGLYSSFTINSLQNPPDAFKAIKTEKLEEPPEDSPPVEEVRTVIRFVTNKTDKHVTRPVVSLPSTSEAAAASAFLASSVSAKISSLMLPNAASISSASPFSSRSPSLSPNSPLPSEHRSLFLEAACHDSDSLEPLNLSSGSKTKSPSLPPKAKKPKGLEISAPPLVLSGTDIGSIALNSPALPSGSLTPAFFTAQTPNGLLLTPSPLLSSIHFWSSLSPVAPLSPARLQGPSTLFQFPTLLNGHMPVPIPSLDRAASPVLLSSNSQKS
Procedure, shortened: as §1

FEV = biological target: T7, FEV (Homo sapiens, UniProt Q99581 1-238); details: protein: recombinant; tags: N-terminal GST; dsDNA, one strand shown
T7 sequence: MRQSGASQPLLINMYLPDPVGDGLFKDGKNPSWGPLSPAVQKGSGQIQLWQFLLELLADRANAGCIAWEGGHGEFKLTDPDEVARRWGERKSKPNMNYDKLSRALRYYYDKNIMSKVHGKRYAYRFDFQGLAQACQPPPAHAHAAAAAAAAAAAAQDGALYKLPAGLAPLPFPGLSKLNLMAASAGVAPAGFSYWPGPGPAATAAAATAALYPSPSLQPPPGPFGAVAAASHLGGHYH
Procedure, shortened: as §1

ETV5 = ETV5 (Homo sapiens, UniProt P41161 1-510); details: protein: recombinant; tags: N-terminal GST; dsDNA, one strand shown
ETV5, sequence (P41161 whole entry): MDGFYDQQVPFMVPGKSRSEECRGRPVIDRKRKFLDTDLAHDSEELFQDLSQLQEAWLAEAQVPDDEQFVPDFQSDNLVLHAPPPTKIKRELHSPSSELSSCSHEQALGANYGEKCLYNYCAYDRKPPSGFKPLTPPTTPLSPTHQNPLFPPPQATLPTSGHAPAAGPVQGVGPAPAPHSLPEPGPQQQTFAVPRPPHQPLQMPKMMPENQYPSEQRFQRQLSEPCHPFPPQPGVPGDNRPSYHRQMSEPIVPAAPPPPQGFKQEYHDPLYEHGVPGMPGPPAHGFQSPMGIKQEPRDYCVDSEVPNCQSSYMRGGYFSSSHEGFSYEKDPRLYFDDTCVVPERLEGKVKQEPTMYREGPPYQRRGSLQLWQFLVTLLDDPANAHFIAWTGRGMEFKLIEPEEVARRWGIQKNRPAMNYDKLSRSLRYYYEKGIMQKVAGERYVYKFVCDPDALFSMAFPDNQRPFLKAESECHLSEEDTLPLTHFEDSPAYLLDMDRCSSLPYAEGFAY
Procedure, shortened: as §1

HSF1 = HSF1 (Homo sapiens, UniProt Q00613 1-529); details: protein: recombinant; tags: N-terminal GST; chain copies: 3; dsDNA, one strand shown
HSF1, sequence (Q00613 whole entry): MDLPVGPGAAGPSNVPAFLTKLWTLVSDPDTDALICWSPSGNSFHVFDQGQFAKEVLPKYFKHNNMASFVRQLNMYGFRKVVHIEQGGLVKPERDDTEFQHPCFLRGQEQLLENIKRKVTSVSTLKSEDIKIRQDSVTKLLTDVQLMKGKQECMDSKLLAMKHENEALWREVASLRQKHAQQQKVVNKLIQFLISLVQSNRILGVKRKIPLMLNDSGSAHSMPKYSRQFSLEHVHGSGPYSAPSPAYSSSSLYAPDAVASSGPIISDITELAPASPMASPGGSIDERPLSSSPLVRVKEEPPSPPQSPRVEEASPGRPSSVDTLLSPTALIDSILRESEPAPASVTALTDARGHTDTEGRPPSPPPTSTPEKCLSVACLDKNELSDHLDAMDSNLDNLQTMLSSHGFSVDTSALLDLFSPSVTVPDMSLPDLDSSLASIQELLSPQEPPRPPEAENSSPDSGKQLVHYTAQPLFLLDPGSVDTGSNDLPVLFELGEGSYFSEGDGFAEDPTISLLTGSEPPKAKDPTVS
Procedure, shortened: as §1

SPIC = biological target: T8, SPIC (Homo sapiens, UniProt Q8N5J4 1-248); details: protein: recombinant; tags: N-terminal GST; dsDNA, one strand shown
T8 sequence: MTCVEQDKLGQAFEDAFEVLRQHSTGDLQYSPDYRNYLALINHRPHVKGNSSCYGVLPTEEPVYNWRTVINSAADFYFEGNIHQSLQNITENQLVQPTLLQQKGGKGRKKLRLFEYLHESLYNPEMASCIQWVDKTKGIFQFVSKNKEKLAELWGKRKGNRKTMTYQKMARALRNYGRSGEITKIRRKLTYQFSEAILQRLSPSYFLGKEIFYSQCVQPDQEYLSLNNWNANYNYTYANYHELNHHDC
Procedure, shortened: as §1

ELF4 = ELF4 (Homo sapiens, UniProt Q99607 1-663); details: protein: recombinant; tags: N-terminal GST; dsDNA, one strand shown
ELF4, sequence (Q99607 whole entry): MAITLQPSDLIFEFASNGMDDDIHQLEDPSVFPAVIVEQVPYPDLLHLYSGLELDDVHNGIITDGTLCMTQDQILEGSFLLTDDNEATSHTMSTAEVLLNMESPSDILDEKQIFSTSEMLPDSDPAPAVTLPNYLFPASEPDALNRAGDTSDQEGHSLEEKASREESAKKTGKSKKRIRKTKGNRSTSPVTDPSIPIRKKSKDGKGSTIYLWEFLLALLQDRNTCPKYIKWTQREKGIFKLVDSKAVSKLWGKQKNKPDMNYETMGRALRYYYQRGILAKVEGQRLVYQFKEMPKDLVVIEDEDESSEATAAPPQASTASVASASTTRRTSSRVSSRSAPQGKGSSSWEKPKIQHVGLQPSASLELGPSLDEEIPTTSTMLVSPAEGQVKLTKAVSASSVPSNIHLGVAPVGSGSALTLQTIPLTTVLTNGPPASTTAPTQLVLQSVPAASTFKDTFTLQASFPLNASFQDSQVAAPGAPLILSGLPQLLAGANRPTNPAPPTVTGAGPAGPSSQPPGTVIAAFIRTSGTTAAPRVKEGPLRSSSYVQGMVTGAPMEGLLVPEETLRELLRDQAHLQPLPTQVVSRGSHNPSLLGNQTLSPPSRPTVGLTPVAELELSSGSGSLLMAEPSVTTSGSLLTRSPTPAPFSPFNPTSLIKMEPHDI
Procedure, shortened: as §1

ELK4 = biological target: T9, ELK4 (Homo sapiens, UniProt P28324-2 1-405); details: protein: recombinant; tags: N-terminal GST; dsDNA, one strand shown
T9 sequence: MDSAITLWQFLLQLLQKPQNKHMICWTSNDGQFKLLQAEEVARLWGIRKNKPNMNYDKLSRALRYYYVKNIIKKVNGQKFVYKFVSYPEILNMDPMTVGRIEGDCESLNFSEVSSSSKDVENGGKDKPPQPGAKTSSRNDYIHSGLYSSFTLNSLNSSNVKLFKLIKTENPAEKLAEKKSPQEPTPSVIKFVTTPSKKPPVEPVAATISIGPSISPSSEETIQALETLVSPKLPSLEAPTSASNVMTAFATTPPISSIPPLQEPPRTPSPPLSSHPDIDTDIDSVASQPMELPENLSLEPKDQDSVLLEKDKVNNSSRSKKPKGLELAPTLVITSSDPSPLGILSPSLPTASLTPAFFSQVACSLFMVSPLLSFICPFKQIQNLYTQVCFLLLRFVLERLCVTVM
Procedure, shortened: as §1

ETV2 = biological target: T10, ETV2 (Homo sapiens, UniProt O00321 1-342); details: protein: recombinant; tags: N-terminal GST; dsDNA, one strand shown
T10 sequence: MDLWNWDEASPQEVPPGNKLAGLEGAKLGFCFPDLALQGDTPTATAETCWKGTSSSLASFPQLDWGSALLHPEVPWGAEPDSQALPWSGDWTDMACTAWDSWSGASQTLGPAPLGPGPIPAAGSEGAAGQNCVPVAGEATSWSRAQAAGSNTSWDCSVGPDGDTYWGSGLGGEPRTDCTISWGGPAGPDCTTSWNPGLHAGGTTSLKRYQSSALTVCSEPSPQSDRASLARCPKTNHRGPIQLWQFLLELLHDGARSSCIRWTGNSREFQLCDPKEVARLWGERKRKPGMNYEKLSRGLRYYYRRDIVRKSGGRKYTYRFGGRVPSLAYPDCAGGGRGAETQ
Procedure, shortened: as §1

ELF3 = biological target: T11, ELF3 (Homo sapiens, UniProt P78545 1-371); details: protein: recombinant; tags: N-terminal GST; dsDNA, one strand shown
T11 sequence: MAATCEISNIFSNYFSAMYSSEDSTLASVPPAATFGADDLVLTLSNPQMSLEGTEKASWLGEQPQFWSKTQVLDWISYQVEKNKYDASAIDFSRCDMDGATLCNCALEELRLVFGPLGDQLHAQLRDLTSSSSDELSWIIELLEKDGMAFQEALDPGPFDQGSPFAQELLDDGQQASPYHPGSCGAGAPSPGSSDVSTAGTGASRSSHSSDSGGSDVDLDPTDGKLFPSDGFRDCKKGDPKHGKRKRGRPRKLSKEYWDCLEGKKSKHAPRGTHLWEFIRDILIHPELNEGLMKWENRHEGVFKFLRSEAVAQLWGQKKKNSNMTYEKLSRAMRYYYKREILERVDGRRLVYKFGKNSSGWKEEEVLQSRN
Procedure, shortened: as §1

CRX = CRX (Homo sapiens, UniProt O43186 1-299); details: protein: recombinant; tags: N-terminal GST; dsDNA, one strand shown
CRX, sequence (O43186 whole entry): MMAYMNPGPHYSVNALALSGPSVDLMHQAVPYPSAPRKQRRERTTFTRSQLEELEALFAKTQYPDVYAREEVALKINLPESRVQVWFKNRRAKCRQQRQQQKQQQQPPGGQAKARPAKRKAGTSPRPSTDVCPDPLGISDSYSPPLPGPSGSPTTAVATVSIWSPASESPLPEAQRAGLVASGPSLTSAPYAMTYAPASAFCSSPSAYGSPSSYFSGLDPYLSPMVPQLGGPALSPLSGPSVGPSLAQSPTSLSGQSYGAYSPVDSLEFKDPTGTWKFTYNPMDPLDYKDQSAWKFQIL
Procedure, shortened: as §1

ETV1 = ETV1 (Homo sapiens, UniProt P50549 1-477); details: protein: recombinant; tags: N-terminal GST; dsDNA, one strand shown
ETV1, sequence (P50549 whole entry): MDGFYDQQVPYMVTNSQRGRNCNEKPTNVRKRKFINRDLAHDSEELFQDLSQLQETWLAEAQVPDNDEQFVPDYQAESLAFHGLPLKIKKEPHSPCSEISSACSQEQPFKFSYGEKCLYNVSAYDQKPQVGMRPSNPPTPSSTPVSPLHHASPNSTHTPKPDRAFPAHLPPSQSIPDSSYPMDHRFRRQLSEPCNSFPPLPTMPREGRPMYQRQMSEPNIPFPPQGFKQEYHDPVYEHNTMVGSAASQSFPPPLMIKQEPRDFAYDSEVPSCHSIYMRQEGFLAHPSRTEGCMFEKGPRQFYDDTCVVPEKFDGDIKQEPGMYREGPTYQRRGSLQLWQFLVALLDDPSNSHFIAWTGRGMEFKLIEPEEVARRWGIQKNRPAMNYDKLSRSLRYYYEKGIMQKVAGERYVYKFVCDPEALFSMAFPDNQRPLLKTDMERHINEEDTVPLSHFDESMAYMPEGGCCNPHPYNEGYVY
Procedure, shortened: as §1

Sequence: AAGTTA
- binding signal (FLI1): 1.25 fold enrichment (6-mer frequency, TF over GST control)
- binding signal (ELK1): 1.26 fold enrichment (6-mer frequency, TF over GST control)
- binding signal (GABPA): 1.19 fold enrichment (6-mer frequency, TF over GST control)
- binding signal (ERG): 1.27 fold enrichment (6-mer frequency, TF over GST control)
- binding signal (ELF1): 1.27 fold enrichment (6-mer frequency, TF over GST control)
- binding signal (EHF): 1.24 fold enrichment (6-mer frequency, TF over GST control)
- binding signal (SPI1): 1.24 fold enrichment (6-mer frequency, TF over GST control)
- binding signal (SPIB): 1.12 fold enrichment (6-mer frequency, TF over GST control)
- binding signal (ELK3): 1.23 fold enrichment (6-mer frequency, TF over GST control)
- binding signal (FEV): 1.15 fold enrichment (6-mer frequency, TF over GST control)
- binding signal (ETV5): 1.26 fold enrichment (6-mer frequency, TF over GST control)
- binding signal (HSF1): 1.09 fold enrichment (6-mer frequency, TF over GST control)
- binding signal (SPIC): 1.27 fold enrichment (6-mer frequency, TF over GST control)
- binding signal (ELF4): 1.28 fold enrichment (6-mer frequency, TF over GST control)
- binding signal (ELK4): 1.19 fold enrichment (6-mer frequency, TF over GST control)
- binding signal (ETV2): 1.27 fold enrichment (6-mer frequency, TF over GST control)
- binding signal (ELF3): 1.15 fold enrichment (6-mer frequency, TF over GST control)
- binding signal (CRX): 1.26 fold enrichment (6-mer frequency, TF over GST control)
- binding signal (ETV1): 1.23 fold enrichment (6-mer frequency, TF over GST control)
